From PubChem BioAssay

assay: PSAC antagonists in infected red cells, primary screen, cell-based, P. falciparum Indochina, OD700, 2 h (AID 1155);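 further: lysis reports solute entry through the parasite surface anion channel PSAC; channel blockers reduce lysis of infected cells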; settings: P. falciparum Indochina infected erythrocytes, osmotic lysis OD700; higher = more signal, called active from +8 up or from −8 down

z-score, inactive:
CCC(CC)C(O)C1C=CC2C(=O)NC(=O)C2N1Nc1ccc(Cl)cc1Cl (stereo not given) 0.65, C=C(CCCC)/C(=C/C[C@@H](OC(=O)c1ccncc1)c1ccc(OCCO)cc1)c1cc(C(=O)OC)ccc1OC 3.18, CO[C@H]1O[C@H](CO)[C@@H](OC(=O)Nc2cccc(F)c2)[C@H](OC(=O)Nc2ccccc2)[C@@H]1OC(=O)Nc1ccccc1 1.93, C=C(COC)C(=O)CC[C@@H](OC(C)=O)c1ccc(CO)o1 -0.47, COC(=O)[C@H](Cc1ccccc1)N1CC2=C[C@@H](C3CC3)n3c(=O)n(C)c(=O)n3[C@H]2[C@@H]1[C@@H](O)Cc1ccccc1 2.35, C=C[C@H](CO[Si](CC)(CC)CC)N(Cc1ccc(OC(C)=O)c(OC)c1)S(=O)(=O)c1ccc(Br)cc1 -0.231, C=CCOC(=O)[C@H]1[C@@H]2C(=O)O[C@@H](c3ccccc3)[C@@H](c3ccccc3)N2[C@@H](c2ccc(OCCOC(=O)[C@H]3C[C@H]4C(=O)N[C@@H](CCCCNC(C)=O)C(=O)N4[C@H]3c3ccc(O)cc3)cc2)[C@]12C(=O)Nc1ccc(I)cc12 0.461, CC(C)C(O)C1C=CC2C(=O)NC(=O)C2N1Nc1ccc(Cl)cc1Cl (stereo not given) 0.648, COc1ccc([Si](C)(C)[C@H]2[C@H](CCO)O[C@@]3(C(=O)N(Cc4ccc(N(C=O)c5ccccc5)cc4)c4ccccc43)[C@@H]2C)cc1 5.72, CC(C)C(O)C1C=CC2C(=O)N(c3ccccc3)C(=O)C2N1Nc1ccc([N+](=O)[O-])cc1 (stereo not given) 1.48
